Experimental data taken from PubChem BioAssay.
Active and inactive are the calls of the source. Unless noted, how the calls were made is not given here.

How the values were obtained:
[1] = compounds altering circadian rhythm period length – cell-based, LOPAC library, luminescence reporter (AID 2774); settings: circadian reporter cells, at 7 µM, actives lie on both sides;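 further: values are relative to mean of DMSO wells on each plate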
[2] = growth inhibition, single agents and combos, LFS_MB_1R, cell-based, cisplatin or BGB combos, synergistic combos for chromothripsis tumors (AID 1671452; in the data active means inhibition above about 80%;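 further: cells exposed for 96 hours before readout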); settings: LFS_MB_1R medulloblastoma cells, stronger effect = higher value
[3] = growth inhibition, single agents and combos, CRL2098, cell-based, BGB or cisplatin IC20 combos, synergistic combos for chromothripsis tumors (AID 1671454; in the data active means inhibition above about 80%;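 further: cells exposed for 96 h before readout; 0% = vehicle DMSO and 100% = killing by high DMSO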); settings: CRL2098 osteosarcoma cells, drug combinations, stronger effect = higher value
[4] = growth inhibition, single agents and combos, HD-MB03, cell-based, BGB or cisplatin IC20 combos, synergistic combos for chromothripsis tumors (AID 1671455; in the data active means inhibition above about 83%;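 further: 0% = vehicle DMSO and 100% = high DMSO as cytotoxic control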); settings: HD-MB03 medulloblastoma cells, stronger effect = higher value
[5] = growth inhibition, single agents and combos, UWB1.289, cell-based, BGB or cisplatin combos, synergistic combos for chromothripsis tumors (AID 1671456; in the data active means inhibition above about 80%;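 further: cells exposed to compound for four days; 0% = vehicle DMSO and 100% = killing by high DMSO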); settings: UWB1.289 ovarian carcinoma cells, stronger effect = higher value
[6] = growth inhibition, single agents and combos, LFS_MB_2R, cell-based, cisplatin combos, synergistic combos for chromothripsis tumors (AID 1671457; in the data active means inhibition above about 80%;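 further: cells exposed to compound for four days before readout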); settings: LFS_MB_2R medulloblastoma cells, stronger effect = higher value
[7] = growth inhibition, MDA-MB-436, cell-based, BGB or cisplatin combos, synergistic combos for chromothripsis tumors (AID 1671458); settings: MDA-MB-436 breast carcinoma growth inhibition, drug combinations, stronger effect = higher value;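 further: cells exposed for 96 hours; 0% = vehicle DMSO and 100% = killing by high DMSO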
[8] = UWB1.289_BRCA1 ovarian cancer growth, cell-based, BGB or cisplatin combinations (AID 1671459; in the data active means inhibition above about 80%); settings: UWB1.289 BRCA1 ovarian carcinoma, drug combinations, stronger effect = higher value
[9] = drug combination toxicity in non-malignant astrocytes – cell-based, BGB or cisplatin IC20 combos, cytotoxicity control for chromothriptic childhood tumor combination screen (AID 1671460; in the data active means inhibition above about 80%;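 further: cells exposed to compounds for 96 hours before viability readout; 0% = vehicle and 100% = killing control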); settings: Human astrocytes, viability inhibition, drug combinations, at 0.5 µM, stronger effect = higher value
[10] = BT084 cell growth, single and combined drugs, ICGC_MB145, cisplatin and BGB IC40 combos (AID 1671461; in the data active means inhibition above about 80%;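 further: cells exposed to drugs for 96 hours; 0% = vehicle DMSO and 100% = high DMSO full killing control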); settings: BT084 medulloblastoma cells, drug combinations, stronger effect = higher value
[11] = RCMB18 cell growth, single agent and combined, cisplatin and BGB IC40 combos (AID 1671462; in the data active means inhibition above about 80%;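 further: cells exposed to compound for four days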); settings: RCMB18 medulloblastoma cells, stronger effect = higher value
[12] = CRL1545 cell growth, single agent and combined, cisplatin and BGB IC20 combos (AID 1671464; in the data active means inhibition above about 80%;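 further: cells exposed to compound for 96 hours before readout; 0% = vehicle DMSO and 100% = high DMSO killing control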); settings: CRL1545 osteosarcoma cells, stronger effect = higher value
[13] = system: Hepatitis C virus NS3 helicase; test: blockers of NS3h binding to ssDNA – biochemical, fluorescence polarization, LOPAC1280 library, primary screen (AID 687035; in the data active means inhibition above about 37%); settings: Purified HCV NS3 helicase, Cy5-dT15 ssDNA binding fluorescence polarization; stronger effect = higher value; concentration not given here
[14] = compounds altering Cy5-DNA-NS3h complex signal – biochemical, LOPAC1280, artefact control for HCV NS3 helicase inhibitor project (AID 687037); settings: Cy5-DNA-NS3h complex fluorescence interference counterscreen
[15] = compounds altering viability of human ES cells (AID 493140); settings: human embryonic stem cell survival screen; stronger effect = higher value;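 further: cells exposed to compounds for four days before counting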
[16] = measured here: combination with cisplatin, at 0.5 µM
[17] = measured here: combination with cisplatin, at 5 µM

## COc1ccc2[nH]c(I)c(CCNC(C)=O)c2c1
[1]
  period change: -0.075 h (inactive)

## COc1cc(C=O)c([N+](=O)[O-])cc1OC
[2]; at 0.5 µM
  inhibition: -20.1% (inactive)
[2]; measured here: combination with BGB IC40, at 0.05 µM
  inhibition: -4.39%
[2]; [16]
  inhibition: -40%
[2]; [17]
  inhibition: -37.8%
[3]; at 0.5 µM
  inhibition: -33.8% (inactive)
[3]; measured here: combination with BGB at IC20, at 0.5 µM
  inhibition: -36.3%
[3]; measured here: combination with cisplatin at IC20, at 0.5 µM
  inhibition: -11%
[4]; at 0.5 µM
  inhibition: -11.8% (inactive)
[4]; measured here: combo with BGB at IC20, at 0.5 µM
  inhibition: -17.8%
[4]; measured here: combo with cisplatin at IC20, at 0.5 µM
  inhibition: -8.28%
[5]; at 0.5 µM
  inhibition: -8.53% (inactive)
[5]; measured here: inhibition with BGB combination, at 0.05 µM
  inhibition: 3.53%
[5]; measured here: inhibition with cisplatin combination, at 0.05 µM
  inhibition: -7.7%
[6]; at 0.5 µM
  inhibition: -7.6% (inactive)
[6]; [16]
  inhibition: -4.15%
[6]; [17]
  inhibition: 0.394%
[7]; at 0.5 µM
  inhibition: -6.2% (inactive)
[7]; measured here: BGB combination, at 0.5 µM
  inhibition: -13%
[7]; measured here: BGB combination, at 5 µM
  inhibition: -6.36%
[7]; measured here: cisplatin combination, at 0.5 µM
  inhibition: 1.75%
[7]; measured here: cisplatin combination, at 5 µM
  inhibition: 6.49%
[8]; BGB combination, concentration series, at 5 µM
  inhibition: 0.582%
[8]; at 0.5 µM
  inhibition: -4.66% (inactive)
[8]; cisplatin combination, concentration series, at 5 µM
  inhibition: -5.09%
[9]
  inhibition: -7.65% (inactive)
[9]; measured here: combo with BGB IC20
  inhibition: -3.78%
[9]; measured here: combo with cisplatin IC20
  inhibition: -9.79%
[10]; at 0.5 µM
  inhibition: 1.74% (inactive)
[10]; cisplatin combination, at 0.5 µM
  inhibition: 3.64%
[10]; cisplatin combination, at 5 µM
  inhibition: -6.4%
[10]; measured here: BGB IC40 combination 0.05 uM, at 0.05 µM
  inhibition: 80.8%
[10]; single agent, at 5 µM
  inhibition: 1.94%
[11]; at 0.5 µM
  inhibition: -0.87% (inactive)
[11]; cisplatin combo, at 5 µM
  inhibition: -1.64%
[11]; measured here: BGB IC40 combination, at 0.05 µM
  inhibition: 1.84%
[11]; [16]
  inhibition: 9.53%
[11]; single agent, at 5 µM
  inhibition: -21.6%
[12]; at 0.5 µM
  inhibition: -4.03% (inactive)
[12]; measured here: with BGB IC20 combination, at 0.5 µM
  inhibition: -16.1%
[12]; measured here: with cisplatin IC20 combination, at 0.5 µM
  inhibition: 2%
[12]; single agent, at 0.05 µM
  inhibition: -14.2%
[12]; single agent, at 5 µM
  inhibition: -34.2%

## C#CCN1C(C)=C(C(=O)OC)C(c2cccc([N+](=O)[O-])c2)C(C(=O)OCC)=C1C (centres undefined)
[1]
  period change: -0.025 h (inactive)
[13]
  inhibition: 1% (inactive)
[14]
  fluorescence ratio (interference): 0.9 (inactive)

## Cc1nc2sccn2c(=O)c1CCN1CCC(=C(c2ccccc2)c2ccc(F)cc2)CC1
[1]
  period change: -0.05 h (inactive)
[13]
  inhibition: -1% (inactive)
[14]
  fluorescence ratio (interference): 1 (inactive)

## Cc1c(CC(C)(C)C(=O)O)n(Cc2ccc(Cl)cc2)c2ccc(F)cc12
[1]
  period change: -0.04 h (inactive)

## N#C/C(=C\c1ccc(O)c(O)c1)C(=O)NCCCc1ccccc1
[1]
  period change: 0.005 h (inactive)
[13]
  inhibition: -2% (inactive)
[14]
  fluorescence ratio (interference): 1 (inactive)

## COc1[nH]c2ccc(F)cc2c1C(=O)OCC1CCN(CCNS(C)(=O)=O)CC1
[1]
  period change: -0.015 h (inactive)

## N#C/C(=C\c1ccc(O)c(O)c1)C(N)=O
[15]
  survival: 73 (inactive)

## FC(F)(F)c1cc(CO[C@H]2CCCN[C@H]2c2ccccc2)cc(C(F)(F)F)c1
[1]
  period change: 0 h (inactive)

## C=CC(=O)c1ccc2ccccc2c1
[15]
  survival: 46.4 (inactive)

## N#C/C(=C\c1ccc(O)c(O)c1)C(=O)Nc1ccccc1
[1]
  period change: 0.11 h (inactive)
[13]
  inhibition: -2% (inactive)
[14]
  fluorescence ratio (interference): 0.9 (inactive)

## Cc1cccc(C)c1NC(=O)C[N+](C)(C)C
[1]
  period change: 0.05 h (inactive)

## COc1cc2c(cc1C(F)(F)F)N(C(=O)Nc1cc(F)cc(-c3cccnc3)c1)CC2
[1]
  period change: 0.195 h (inactive)

## O=C(OCCN1CCCCC1)c1c[nH]c2ccccc12
[1]
  period change: -0.005 h (inactive)

## CC(C)C1C2CCC(C2)C1N (centres undefined)
[1]
  period change: -0.025 h (inactive)
